# Measured values published in PubChem BioAssay (Tox21).
# Results filed as inconclusive are left out. Active and inactive are the calls of the source. Calls come from the whole dose curve; as a rule, active = well fitted cell-killing curve with a large enough effect in the repeat runs; inconclusive = weak or mixed curves, or effect the other way; inactive = flat fitted curve, though single readings scatter.
# Experiment: qHTS assay to identify small molecule agonists of the TGF-beta/Smad signaling pathway - cell viability counter screen (AID 1346829); note: top concentration of the series differs between compounds; nearly all actives have a fitted effect of over 45% in size
# Conditions: SBE-bla HEK293T viability, CellTiter-Glo luminescence, 5 h; series mostly up to 76.8 µM; activity change, negative = cytotoxicity: at the top concentration
# Excerpt: National Center for Advancing Translational Sciences [NCATS]
# NIH Chemical Genomics Center [NCGC]
# U.S. Environmental Protection Agency [EPA]
# National Institutes of Environmental Health Sciences [NIEHS]
# National Toxicology Program [NTP]
# U.S. Food and Drug Administration [FDA]
# Transforming growth factor beta (TGF-beta) superfamily consists of a large number of structurally related dimeric proteins that act as hormones or local mediators in regulating a wide range of biological functions. This superfamily includes TGF-betas themselves, the bone morphogenetic proteins (BMPs) and the activins. These ligands induce oligomerization of serine/threonine receptor kinases and phosphorylate the cytoplasmic signaling molecules of Smad protein family. CellSensor SBE-bla HEK 293T cell line (Life Technologies, Carlsbad, CA), responsive to TGF-beta was used to screen Tox21 10K compound library for identification of agonists/antagonists of the Smad signaling pathway. This cell line contains a beta-lactamase reporter gene under control of the Smad binding element (SBE) stably integrated into HEK 293T cells. Also cytotoxicity of the compounds was tested in parallel by measuring the cell viability using CellTiter-Glo assay system in the same wells.
# Tox21 Assay Protocol Summary:
# SBE-bla HEK 293T cells were dispensed at 4,000/well in 6 uL of assay medium into black wall/clear-bottom 1536-well plates using a Multidrop Combi (ThermoFisher Scientific, Waltham, MA) dispenser. After the assay plates were incubated at 37 C and 5% CO2 for an overnight, 23 nL of compounds dissolved in DMSO, positive controls or DMSO only was transferred to the assay plate by a Pintool station (Kalypsys, San Diego, CA). The assay plates were incubated at 37 C and 5% CO2 for 5 hr. One uL of LiveBLAzer B/G FRET substrate (Life Technologies) was added using a Flying Reagent Dispenser (FRD, Aurora Discovery, San Diego, CA) and the plates were incubated at room temperature for 2 hr. Fluorescence intensity (405 nm excitation, 460 nm and 530 nm emissions) was measured using an Envision plate reader (PerkinElmer, Shelton, CT). For cytotoxicity read, 4 uL of CellTiter-Glo reagent (Promega Corporation, Madison, WI) was added to each well of the assay plates using FRD. After 30min incubation at room temperature, the luminescence intensity was measured using ViewLux plate reader (PerkinElmer).
# % is set by controls: 0 for no effect and ±100 for the full control effect.
row,Structure (SMILES),"activity change, negative = cytotoxicity"
1,COC(=O)C(C)=O,22.3% (inactive)
2,O=C(O)C(c1ccc(Cl)cc1)c1ccc(Cl)cc1,7.92% (inactive)
3,CC(C)=CCCC(C)CC=O (stereo not given),-18.4% (inactive)
4,CCCC[C@H]1CN(CC2CCOCC2)C(=O)OC12CCN(C1(C)CCN(C(=O)c3c(C)ncnc3C)CC1)CC2,-11.6% (inactive)
5,C=CC(=O)OCCOC(=O)CCC(=O)O,6.44% (inactive)
6,Oc1ccc(Sc2ccc(O)cc2)cc1,-7.49% (inactive)
7,OCC1CC2CC1C1CCC(CO)C21 (stereo not given),-13.6% (inactive)
8,Nc1ccc(C(=O)Nc2ccccc2N)cc1,-2% [at 35.3 µM] (inactive)
9,COc1ccccc1OC(=O)Oc1ccccc1OC,-1.48% [at 35.3 µM] (inactive)
10,COCCO,-18% (inactive)
11,O=C(NN1CCCC1)NS(=O)(=O)c1ccc(Cl)cc1,-0.704% [at 35.3 µM] (inactive)
12,CNCC[C@@H](Oc1ccccc1C)c1ccccc1,-6.01% [at 35.3 µM] (inactive)
13,CC[C@H](C)[C@@H](C(=O)O)n1sc2ccccc2c1=O,2.03% (inactive)
14,CC(Cc1cccc(C(F)(F)F)c1)NCCOC(=O)c1ccccc1 (stereo not given),0.25% [at 35.3 µM] (inactive)
15,Cc1ccc(C(C)c2ccc(C)c(C)c2)cc1C,3.64% (inactive)
16,N#CCc1cccc(C(F)(F)F)c1,1.94% (inactive)
17,CC(C)c1ccccc1C(C)C,9.57% (inactive)
18,CC(CN)CCCN (stereo not given),1.5% (inactive)
19,Oc1ccc(O)c2c(O)cccc12,-2.94% (inactive)
20,CCCCCCCCCCCCC(=O)O,3.06% (inactive)

row,Structure (SMILES),"activity change, negative = cytotoxicity"
1,CN(C)CCCNCCCN,-0.519% (inactive)
2,O=C(Cl)c1ccc([N+](=O)[O-])cc1,1.13% (inactive)
3,O=C(Nc1ccccc1)OCC(CN1CCCCC1)OC(=O)Nc1ccccc1 (stereo not given),-4.39% [at 35.3 µM] (inactive)
4,O=C(NS(=O)(=O)/C=C/c1cccs1)c1ccc(F)cc1Br,3.48% (inactive)
5,CC(=O)/C=C/C1C(C)=CCCC1(C)C (stereo not given),16.3% (inactive)
6,C=C(C)C(=O)OC(C)C,-1.88% (inactive)
7,Cc1cc(O)ccc1N,20.6% (inactive)
8,Cn1c(N)nc2nc[nH]c2c1=O,11.2% (inactive)
9,CC(C)c1ccc2c(C(C)C)cc(C(C)C)c(S(=O)(=O)O)c2c1,2.13% (inactive)
10,Cc1ccc(C(=O)C(C)CN2CCCCC2)cc1 (stereo not given),-5.75% [at 35.3 µM] (inactive)
11,CC(C)(C)c1ccc(OCC2CO2)cc1 (stereo not given),-0.0242% (inactive)
12,CCCCc1cc2ccccc2c(OCCN(C)C)n1,10.1% [at 35.3 µM] (inactive)
13,Cc1cc(C)c(S(=O)(=O)O)cc1N=Nc1cc(S(=O)(=O)O)c2ccccc2c1O,4.7% (inactive)
14,C#CCOC(=O)[C@@H](C)Oc1ccc(Oc2ncc(Cl)cc2F)cc1,2.18% (inactive)
15,CCCCCOC(=O)c1ccc(O)cc1,2.53% (inactive)
16,Cc1ccccc1N=Nc1ccc(N=Nc2c(O)ccc3ccccc23)c(C)c1,-5.76% [at 35.3 µM] (inactive)
17,CCCCC(CC)COCCCN (stereo not given),3.07% (inactive)
18,CCc1nn(C2CCCCC2)c2cc(C3(C#N)CCC(C(=O)O)CC3)ccc12 (stereo not given),8.61% (inactive)
19,Cc1cccc(OCCOc2cccc(C)c2)c1,1.82% (inactive)
20,Cn1c(NCCN(CCO)CCCc2ccc([N+](=O)[O-])cc2)cc(=O)n(C)c1=O,-15.8% [at 35.3 µM] (inactive)
